Records with an inconclusive call do not appear. Unmarked numbers belong to inactive results. Active and inactive are the calls of the source. Calls come from the whole dose curve; as a rule, active = well fitted inhibition curve with a large enough effect; inconclusive = small, poorly fitted or top-dose-only effect; inactive = no such curve, though single readings can be large or run the other way.

What is called viability is a read-out of living cells in per cent, often relative to untreated cells.
Potency is the fitted concentration of half-maximal effect.

This assay can be described thus: BET inhibitor-based combinations targeting novel dependencies in MECOM-rearranged (r) AML: SET-2 cell line (AID 2202231). Note: nearly all actives have a fitted effect of over 35% in size. The following applies: SET-2 AML cells viability, CellTiter-Glo luminescence, 48 h; viability: active compounds read low, series mostly up to about 46 µM. An excerpt: Ecotropic viral insertion site 1 (EVI1) is located on chromosome 3q26.2 as part of the MECOM (MDS and EVI1 complex) locus. Under normal hematopoiesis, EVI1 is a regulator of hematopoietic stem cell maintenance and self-renewal and EVI1 levels decrease as the cells differentiate. In approximately 5-10% of de novo acute myeloid leukemia (AML) EVI1 is aberrantly expressed, including Chromosomal inv(3)(q21;q26.2) or t(3;3)(q21;q26.2) alterations (MECOM-r) that account for about 50% of AML with EVI1 overexpression 31. AMLs with high levels of EVI1 have a poor prognosis and an overall survival time averaging between 10-14 months. EVI1 overexpression confers resistance in leukemia cells, highlighting the need to develop new targeted therapies for EVI1 overexpressing AMLs.
Here, we performed an unbiased chemical drug screening by evaluating the single agent activity of a collection of 2,480 oncology-focused, approved and investigational drugs (NCATS Mechanism Interrogation Plates, MIPE v5.0) against a panel of seven AML cell lines. These included four MECOM-r cell-lines (AML-191, AML-194, UCSD-AML1 and HNT-34) and three non-MECOM-r AMLs (MV4-11, OCI-AML3 and SET-2). Exploiting the mechanistic redundancy built in the library, we identified target-level sensitivities in MECOM-r AML cells and relative activity as compared to other AML subtypes.
A collection of 2480 mechanistically annotated dugs (MIPE v5.0) was used to screen four 3q26.2 rearranged AML cell lines and three non-3q26.2 rearranged AML cell lines. This library purposely exploits redundancy by including multiple inhibitors of key onco-targets, while simultaneously encompassing mechanistic diversity, targeting more than 800 distinct mechanisms of action. Briefly, cells were seeded in 5 uL of growth media using a Multidrop Combi dispenser into 1536 well white polystyrene tissue culture treated plates (Corning) at a density of 500cells/well. For each cell-line, for each of the 2480 drugs in MIPE v5.0 library, an 11-point dose curve was generated via a 1536 pin-tool. Plates were incubated for 48 hr at standard incubator conditions, covered by a stainless steel gasketed lid to prevent evaporation. Cell viability was determined by luminescence based, Cell Titer Glo assay (Promega). In detail, 3 uL of Cell Titer Glo were added to each well and plates were incubated at room temperature for 15 min with a stainless-steel lid in place. Luminescence readings were taken using a Viewlux (PerkinElmer) with a 2 s exposure time per plate. Compound dose-response curves were normalized to DMSO and empty well controls on each plate. Quantitative drug activity data from dose-response curves was determined utilizing area Under the Curve (AUC) and Z-transformed AUC (Z-AUC, a mean-centering transformation applied to each individual cell-line screened).
Background: ATP-based viability assays read luminescence as a measure of living cells.
With `CC(C)(O)C(=O)Nc1ccc([N+](=O)[O-])c(C(F)(F)F)c1`, the Potency was 23500 nM (active).

As for `Cn1c(CCCC(=O)O)nc2cc(N(CCCl)CCCl)ccc21`, the viability was 78.5%.

In the case of `CN1C(=O)CCS(=O)(=O)C1c1ccc(Cl)cc1` (stereo not given), the viability is 123%.

With `Cc1sc2c(c1C)C(c1ccc(Cl)cc1)=N[C@@H](CC(=O)OC(C)(C)C)c1nnc(C)n1-2`, the Potency was 590 nM (active).

Take `CC[C@@H](C(N)=O)N1CCCC1=O`: the viability was 108%.

On to `CCN1C[C@]2(OC(=O)c3ccccc3NC(C)=O)CC[C@H](OC)[C@@]34[C@H]5CC6[C@@H](OC)C[C@](O)(C(C[C@@H]23)[C@@H]14)[C@@]5(O)[C@@H]6OC`, for which the viability is 104%.

On to `CC(C)(NC(=O)O[C@@H]1CN2CCC1CC2)c1csc(-c2ccc(F)cc2)n1`, for which the viability was 91.1%.

Regarding `O=C(Oc1ccc([N+](=O)[O-])cc1)N1CCC(C(O)(c2ccc3c(c2)OCO3)c2ccc3c(c2)OCO3)CC1`, the viability was 104%.

Consider `Cc1cccc(C)c1NC(=O)CN1CCCC1=O`, for which the viability was 109%.

`CC(C)C[C@H](CN)CC(=O)O`: the viability is 113%.

Regarding `COc1ccc(C(=O)N2CCCC2=O)cc1`, the viability was 119%.

`Cc1sc2c(c1C)C(c1ccc(Cl)cc1)=N[C@@H](CC(N)=O)c1nnc(C)n1-2`: the Potency is 372 nM (active).

With `O=c1cccc2n1CC1CNC[C@H]2C1`, the viability is 119%.

Turning to `O=C(N[C@H]1CN2CCC1CC2)c1ccc(Cl)cc1`, the viability was 112%.

For the compound `O=C(O)CNC(=O)c1c(O)c2ccccc2n(Cc2ccccc2)c1=O`, the viability is 107%.

For the compound `O=c1[nH]c2ccc(Cl)cc2c(N[C@@H]2CN3CCC2CC3)c1-c1nc2ccccc2[nH]1`, the Potency is 332 nM (active).

In the case of `CCCCCCC(C)(C)c1cc(O)c2c(c1)OC(C)(C)C1CC=C(CO)C[C@H]21` (stereo not given in full), the Potency is 23500 nM (active).

Regarding `C[C@]12CC[C@H]3[C@@H](CCC4=CC(=O)CC[C@@]43C)[C@H]1CC[C@H]2OC(=O)CCC1CCCC1`, the viability is 96.4%.

With `C#C[C@]1(O)C=C[C@H]2[C@@H]3CCC4=CC(=O)CC[C@@H]4[C@H]3CC[C@@]21CC`, the viability was 95.4%.

Consider `Cc1c(N)nc([C@H](CC(N)=O)NC[C@@H](N)C(N)=O)nc1C(=O)N[C@H](C(=O)N[C@@H](C)[C@H](O)[C@@H](C)C(=O)N[C@@H](C(=O)NCCc1nc(-c2nc(C(=O)NCCC[S+](C)C)cs2)cs1)[C@@H](C)O)C(O[C@H]1O[C@H](CO)[C@H](O)[C@@H](O)[C@H]1O[C@H]1O[C@H](CO)[C@@H](O)[C@H](OC(N)=O)[C@@H]1O)c1cnc[nH]1` (stereo not given in full), for which the viability was 100%.

As for `CC(NC(C)(C)C)C(=O)c1cccc(Cl)c1` (stereo not given), the viability was 111%.

As for `NN=C(N)N`, the viability is 108%.

Turning to `COC12C(COC(N)=O)C3=C(C(=O)C(C)=C(N)C3=O)N1CC1C2N1C` (stereo not given), the viability is 107%.

`N=c1c2c(-c3ccccc3)c(-c3ccccc3)n(Cc3ccccc3)c2ncn1C1CCC(O)CC1` (stereo not given): the Potency is 1320 nM (active).

As for `Cc1ccccc1-n1c(Cn2cnc3c(N)ncnc32)nc2cccc(C)c2c1=O`, the viability was 110%.

For `Cn1c(CCCCCCC(=O)NO)nc2cc(N(CCCl)CCCl)ccc21`, the Potency was 2630 nM (active).

For `O=C1CC[C@@]2(O)[C@H]3Cc4ccc(O)c5c4[C@@]2(CCN3CC2CC2)[C@H]1O5`, the viability was 123%.

For `C=C(C)[C@H]1Cc2c(ccc3c2O[C@@H]2COc4cc(OC)c(OC)cc4[C@@H]2C3=O)O1`, the Potency is 1180 nM (active).

Regarding `CN(C)c1cc2c(cc1Sc1nc3c(N)nccc3n1CCNCC(C)(C)C)OCO2`, the Potency was 1320 nM (active).

For the compound `CC[C@@]1(O)C(=O)OCc2c1cc1n(c2=O)Cc2cc3ccccc3nc2-1`, the Potency was 13.2 nM (active).

For the compound `CNCC(O)c1ccc(O)cc1` (stereo not given), the viability was 116%.

For `CCOP(=O)(OCC)C(C)NC(=O)N(CCCl)N=O` (stereo not given), the viability was 106%.

As to `CC1=C(O)C(=O)C=C2C1=CC=C1[C@@]2(C)CC[C@@]2(C)[C@@H]3C[C@](C)(C(=O)O)CC[C@]3(C)CC[C@]12C`, the Potency was 934 nM (active).

Turning to `CC(C)(O)/C=C\C(=O)[C@](C)(O)[C@H]1[C@H](O)C[C@]2(C)[C@@H]3CC=C4[C@@H](C=C(O)C(=O)C4(C)C)[C@]3(C)C(=O)C[C@@]12C`, the Potency was 1660 nM (active).

For `COc1cc2c(cc1F)C(c1ccccc1Cl)=Nc1c(n[nH]c1C)N2`, the Potency is 13200 nM (active).

As for `C[C@]12CC[C@H](O)CC1=CC[C@@H]1[C@@H]2CC[C@]2(C)C(=O)CC[C@@H]12`, the viability was 109%.

On to `NC(=O)[C@@H](CC1CC1)[C@@H](CCC(F)(F)F)C(=O)N[C@H]1N=C(c2ccccc2)c2cccc(F)c2NC1=O`, for which the viability is 117%.

On to `N[C@@H](Cc1ccc(N(CCCl)CCCl)cc1)C(=O)O`, for which the Potency was 4680 nM (active).

In the case of `O=P1(NCCCl)OCCCN1CCCl` (stereo not given), the viability is 115%.

Turning to `Cc1cc(SCc2sc(-c3ccc(C(F)(F)F)c(F)c3)nc2C)ccc1OCC(=O)O`, the viability is 99.6%.

For the origin of these results see PubChem BioAssay (NCATS).
